Experimental data from article PMC5540273 (PLoS ONE, 2017).
Where “and” joins values, the source holds several entries; their conditions need not be identical. Identical values can stand only once. Like-named read-outs stand apart in the source and are kept apart here.

Assays:
MYO3B = conditions: concentration: 1 μM, replicates: in singlicate; n = 1
NDR1 = test system: T1, NDR1; conditions: concentration: 1 μM, replicates: in singlicate, n = 1
T1 construct: gene STK38

NDR2 = conditions: concentration: 1 μM, replicates: in singlicate, n = 1
NEK10 = conditions: concentration: 1 μM, replicates: in singlicate, n = 1
NEK11 = conditions: concentration: 1 μM, replicates: in singlicate, n = 1
NEK1 = conditions: concentration: 1 μM, replicates: in singlicate, n = 1
NEK2 = conditions: concentration: 1 μM, replicates: in singlicate; n = 1
NEK3 = conditions: concentration: 1 μM, replicates: in singlicate, n = 1
NEK4 = conditions: concentration: 1 μM, replicates: in singlicate; n = 1
NEK5 = conditions: concentration: 1 μM, replicates: in singlicate, n = 1
NEK6 = conditions: concentration: 1 μM, replicates: in singlicate, n = 1
NEK7 = conditions: concentration: 1 μM, replicates: in singlicate; n = 1
NEK9 = conditions: concentration: 1 μM, replicates: in singlicate, n = 1
NIK = test system: T2, NIK; conditions: concentration: 1 μM, replicates: in singlicate, n = 1
T2 construct: gene MAP3K14

NIM1 = test system: T3, NIM1; conditions: concentration: 1 μM, replicates: in singlicate, n = 1
T3 construct: gene MGC42105

NLK = conditions: concentration: 1 μM, replicates: in singlicate; n = 1
OSR1 = test system: T4, OSR1; conditions: concentration: 1 μM, replicates: in singlicate, n = 1
T4 construct: gene OXSR1

PAK1 = conditions: concentration: 1 μM, replicates: in singlicate, n = 1
PAK2 = conditions: concentration: 1 μM, replicates: in singlicate, n = 1
PAK3 = conditions: concentration: 1 μM, replicates: in singlicate, n = 1
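Further: KINOMEscan kinase panel screen.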

N#Cc1c(N2CCOCC2)sc(-c2ccn[nH]2)c1-c1ccc(Cl)cc1
%Inh (MYO3B): 32% | %Inh (NDR1): 7% | %Inh (NDR2): 0% | %Inh (NEK10): 4% | %Inh (NEK11): 0% | %Inh (NEK1): 9% | %Inh (NEK2): 0% | %Inh (NEK3): 23% | %Inh (NEK4): 0% | %Inh (NEK5): 0% | %Inh (NEK6): 17% | %Inh (NEK7): 0% | %Inh (NEK9): 0% | %Inh (NIK): 8% | %Inh (NIM1): 54% | %Inh (NLK): 0% | %Inh (OSR1): 0% | %Inh (PAK1): 10% | %Inh (PAK2): 17% | %Inh (PAK3): 27%

COc1cc2c(cc1OC[C@@H](O)CO)ncc1c3ccc(C#N)cc3[nH]c21
%Inh (MYO3B): 0% | %Inh (NDR1): 62% | %Inh (NDR2): 15% | %Inh (NEK10): 18% | %Inh (NEK11): 0% | %Inh (NEK1): 0% | %Inh (NEK2): 23% | %Inh (NEK3): 37% | %Inh (NEK4): 0% | %Inh (NEK5): 0% | %Inh (NEK6): 0% | %Inh (NEK7): 0% | %Inh (NEK9): 0% | %Inh (NIK): 60% | %Inh (NIM1): 30% | %Inh (NLK): 0% | %Inh (OSR1): 0% | %Inh (PAK1): 0% | %Inh (PAK2): 0% | %Inh (PAK3): 0%

Nc1nc(-c2ccc3c(N)n[nH]c3c2)cc(N2CCCC2)n1 [GSK2227430]
%Inh (MYO3B): 7% | %Inh (NDR1): 14% | %Inh (NDR2): 0% | %Inh (NEK10): 0% | %Inh (NEK11): 0% | %Inh (NEK1): 12% | %Inh (NEK2): 0% | %Inh (NEK3): 5% | %Inh (NEK4): 0% | %Inh (NEK5): 0% | %Inh (NEK6): 0% | %Inh (NEK7): 0% | %Inh (NEK9): 6% | %Inh (NIK): 0% | %Inh (NIM1): 0% | %Inh (NLK): 0% | %Inh (OSR1): 7% | %Inh (PAK1): 13% | %Inh (PAK2): 12% | %Inh (PAK3): 0%

Cc1cccc(-c2nc(Nc3ccc4ncsc4c3)c3ccccc3n2)n1 [GW867588]
%Inh (MYO3B): 16% | %Inh (NDR1): 14% | %Inh (NDR2): 4% | %Inh (NEK10): 5% | %Inh (NEK11): 0% | %Inh (NEK1): 0% | %Inh (NEK2): 0% | %Inh (NEK3): 0% | %Inh (NEK4): 0% | %Inh (NEK5): 0% | %Inh (NEK6): 8% | %Inh (NEK7): 0% | %Inh (NEK9): 0% | %Inh (NIK): 0% | %Inh (NIM1): 17% | %Inh (NLK): 14% | %Inh (OSR1): 0% | %Inh (PAK1): 0% | %Inh (PAK2): 45% | %Inh (PAK3): 19%

O=C(NCCNc1ccnc(Nc2ccc(F)cc2)n1)c1cc2ccccc2s1 [GSK1379874]
%Inh (MYO3B): 0% | %Inh (NDR1): 0% | %Inh (NDR2): 0% | %Inh (NEK10): 7% | %Inh (NEK11): 0% | %Inh (NEK1): 0% | %Inh (NEK2): 0% | %Inh (NEK3): 4% | %Inh (NEK4): 0% | %Inh (NEK5): 0% | %Inh (NEK6): 0% | %Inh (NEK7): 0% | %Inh (NEK9): 16% | %Inh (NIK): 0% | %Inh (NIM1): 33% | %Inh (NLK): 0% | %Inh (OSR1): 12% | %Inh (PAK1): 6% | %Inh (PAK2): 0% | %Inh (PAK3): 0%

Cl.Oc1cccc(Nc2ccnc3cc(-c4ccncc4)ccc23)c1 [GW494601]
%Inh (MYO3B): 0% | %Inh (NDR1): 24% | %Inh (NDR2): 37% | %Inh (NEK10): 0% | %Inh (NEK11): 49% | %Inh (NEK1): 0% | %Inh (NEK2): 0% | %Inh (NEK3): 1% | %Inh (NEK4): 0% | %Inh (NEK5): 0% | %Inh (NEK6): 0% | %Inh (NEK7): 0% | %Inh (NEK9): 0% | %Inh (NIK): 30% | %Inh (NIM1): 0% | %Inh (NLK): 66% | %Inh (OSR1): 0% | %Inh (PAK1): 0% | %Inh (PAK2): 0% | %Inh (PAK3): 33%

COC(=O)Nc1nc2cc(Oc3ccc(NC(=O)Nc4cc(F)ccc4F)cc3)ccc2[nH]1.Cl [GW701424]
%Inh (MYO3B): 0% | %Inh (NDR1): 26% | %Inh (NDR2): 0% | %Inh (NEK10): 8% | %Inh (NEK11): 7% | %Inh (NEK1): 0% | %Inh (NEK2): 0% | %Inh (NEK3): 0% | %Inh (NEK4): 0% | %Inh (NEK5): 3% | %Inh (NEK6): 0% | %Inh (NEK7): 0% | %Inh (NEK9): 0% | %Inh (NIK): 44% | %Inh (NIM1): 30% | %Inh (NLK): 10% | %Inh (OSR1): 14% | %Inh (PAK1): 0% | %Inh (PAK2): 0% | %Inh (PAK3): 0%

Fc1ccc(-c2ncn(CCCN3CCOCC3)c2-c2cccnc2)cc1 [SB-211743]
%Inh (MYO3B): 17% | %Inh (NDR1): 33% | %Inh (NDR2): 10% | %Inh (NEK10): 14% | %Inh (NEK11): 0% | %Inh (NEK1): 0% | %Inh (NEK2): 0% | %Inh (NEK3): 15% | %Inh (NEK4): 0% | %Inh (NEK5): 0% | %Inh (NEK6): 0% | %Inh (NEK7): 0% | %Inh (NEK9): 0% | %Inh (NIK): 41% | %Inh (NIM1): 0% | %Inh (NLK): 3% | %Inh (OSR1): 0% | %Inh (PAK1): 15% | %Inh (PAK2): 23% | %Inh (PAK3): 0%

O=c1cc(N2CCOCC2)nc2n(Cc3cccc(C(F)(F)F)c3)ccn12 [GSK2297543]
%Inh (MYO3B): 0% | %Inh (NDR1): 16% | %Inh (NDR2): 7% | %Inh (NEK10): 0% | %Inh (NEK11): 0% | %Inh (NEK1): 0% | %Inh (NEK2): 0% | %Inh (NEK3): 0% | %Inh (NEK4): 0% | %Inh (NEK5): 0% | %Inh (NEK6): 0% | %Inh (NEK7): 0% | %Inh (NEK9): 18% | %Inh (NIK): 25% | %Inh (NIM1): 14% | %Inh (NLK): 32% | %Inh (OSR1): 5% | %Inh (PAK1): 6% | %Inh (PAK2): 14% | %Inh (PAK3): 14%

COc1ccc(S(=O)(=O)NC2CCN(c3cc(C)nc(Nc4cccc(C#N)c4)n3)CC2)cc1.O=C(O)C(F)(F)F [GSK1653539]
%Inh (MYO3B): 0% | %Inh (NDR1): 35% | %Inh (NDR2): 0% | %Inh (NEK10): 23% | %Inh (NEK11): 0% | %Inh (NEK1): 0% | %Inh (NEK2): 3% | %Inh (NEK3): 0% | %Inh (NEK4): 0% | %Inh (NEK5): 2% | %Inh (NEK6): 0% | %Inh (NEK7): 0% | %Inh (NEK9): 0% | %Inh (NIK): 5% | %Inh (NIM1): 0% | %Inh (NLK): 50% | %Inh (OSR1): 0% | %Inh (PAK1): 3% | %Inh (PAK2): 0% | %Inh (PAK3): 0%

NCCNS(=O)(=O)c1ccc(-c2ccnc3[nH]ccc23)cc1 [GSK977617]
%Inh (MYO3B): 0% | %Inh (NDR1; 1 µM): 70% and 58% | %Inh (NDR2; 1 µM): 77% and 60% | %Inh (NEK10; 1 µM): 69% and 53% | %Inh (NEK11; 1 µM): 24% and 0% | %Inh (NEK1; 1 µM): 62% and 44% | %Inh (NEK2): 0% | %Inh (NEK3; 1 µM): 14% and 0% | %Inh (NEK4): 0% | %Inh (NEK5; 1 µM): 44% and 25% | %Inh (NEK6; 1 µM): 4% and 0% | %Inh (NEK7): 0% | %Inh (NEK9; 1 µM): 22% and 16% | %Inh (NIK; 1 µM): 19% and 7% | %Inh (NIM1; 1 µM): 0% and 26% | %Inh (NLK): 0% | %Inh (OSR1; 1 µM): 63% and 52% | %Inh (PAK1; 1 µM): 66% and 43% | %Inh (PAK2; 1 µM): 65% and 41% | %Inh (PAK3; 1 µM): 90.6% and 78%
